Measurements reported in the supplement of paper PMC10849652.
The full data set covers some 8,800 targets. This sample favours those with a hit. About 0.5% of all pairs of compound and target were hits. A number with no mark means an inactive call.

Tests used:
Experiment in all cases: log2 fold change, soluble protein after heating vs DMSO (PISA); higher = thermal stabilisation; K562 lysate, 10 uM; active = over 0.2 and 3.5 SD of the protein, either way, in both replicates (recomputed)
[1] = compound: NCC(=O)Nc1ccc(-n2nc(C(F)(F)F)cc2-c2ccc3c(ccc4ccccc43)c2)cc1
Summary of the method: (§1)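 Thermal stability, expressed as log-two fold change relative to solvent controls, is given from duplicates. Crude K562 extract in PBS pH 7.4 with 1 mM MgCl2, at 1 mg/mL protein, was treated with 10 μM compound for 30 min and heated in aliquots for 3 min across 48°C-58°C. After pooling, adjustment to 0.5% NP-40 at 4°C and centrifugation at 21,000xg for 90 min, supernatant protein was measured by TMTpro 16plex LC-MS/MS with channel sums equalised.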

[2] = compound: O=C(CCCCCCC(=O)Nc1ccccc1)NO [vorinostat]
Summary of the method: as §1

[3] = compound: O=C(O)c1ccc2c(c1)nc(Nc1cccc(Cl)c1)c1ccncc12 [silmitasertib]
Summary of the method: as §1

[4] = compound: O=C1NC(=O)C(c2cnc3ccccn23)=C1c1cn2c3c(cc(F)cc13)CN(C(=O)N1CCCCC1)CC2
Summary of the method: as §1

[5] = compound: c1cn2cc(-c3ccc4cn[nH]c4c3)nc(Nc3ccc(N4CCOCC4)cc3)c2n1 [entospletinib]
Summary of the method: as §1

POLR2M (UniProt Q6EEV4)
log2 fold change [1]: 0.146
log2 fold change [2]: -0.019
log2 fold change [3]: -0.069
log2 fold change [4]: 0.06
log2 fold change [5]: -0.022

PIP4K2B (UniProt P78356)
log2 fold change [1]: 0.005
log2 fold change [2]: 0.074
log2 fold change [3]: 0.221
log2 fold change [4]: 0.073
log2 fold change [5]: -0.013

PTGES2 (UniProt Q9H7Z7)
log2 fold change [1]: -0.175
log2 fold change [2]: -0.197
log2 fold change [3]: 0.304
log2 fold change [4]: 0.12
log2 fold change [5]: 0.085

PCIF1 (UniProt Q9H4Z3)
log2 fold change [1]: -0.018
log2 fold change [2]: -0.011
log2 fold change [3]: 0.112
log2 fold change [4]: 0.036
log2 fold change [5]: 0.085

PPIE (UniProt Q9UNP9)
Chain of UniProt Q9UNP9 (Q9UNP9 whole entry, looked up): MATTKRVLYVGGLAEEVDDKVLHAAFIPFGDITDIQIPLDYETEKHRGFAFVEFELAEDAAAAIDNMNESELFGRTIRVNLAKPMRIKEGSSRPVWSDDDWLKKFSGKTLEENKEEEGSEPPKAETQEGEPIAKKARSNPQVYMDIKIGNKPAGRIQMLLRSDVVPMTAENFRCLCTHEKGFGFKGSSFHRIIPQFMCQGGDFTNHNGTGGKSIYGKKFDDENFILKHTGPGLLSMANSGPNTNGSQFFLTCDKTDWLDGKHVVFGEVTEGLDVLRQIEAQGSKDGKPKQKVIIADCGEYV
log2 fold change [1]: 0.024
log2 fold change [2]: 0.096
log2 fold change [3]: 0.035
log2 fold change [4]: -0.045
log2 fold change [5]: -0.036

PKN1 isoform 2 (UniProt Q16512)
Chain of UniProt Q16512 (Q16512 whole entry, looked up): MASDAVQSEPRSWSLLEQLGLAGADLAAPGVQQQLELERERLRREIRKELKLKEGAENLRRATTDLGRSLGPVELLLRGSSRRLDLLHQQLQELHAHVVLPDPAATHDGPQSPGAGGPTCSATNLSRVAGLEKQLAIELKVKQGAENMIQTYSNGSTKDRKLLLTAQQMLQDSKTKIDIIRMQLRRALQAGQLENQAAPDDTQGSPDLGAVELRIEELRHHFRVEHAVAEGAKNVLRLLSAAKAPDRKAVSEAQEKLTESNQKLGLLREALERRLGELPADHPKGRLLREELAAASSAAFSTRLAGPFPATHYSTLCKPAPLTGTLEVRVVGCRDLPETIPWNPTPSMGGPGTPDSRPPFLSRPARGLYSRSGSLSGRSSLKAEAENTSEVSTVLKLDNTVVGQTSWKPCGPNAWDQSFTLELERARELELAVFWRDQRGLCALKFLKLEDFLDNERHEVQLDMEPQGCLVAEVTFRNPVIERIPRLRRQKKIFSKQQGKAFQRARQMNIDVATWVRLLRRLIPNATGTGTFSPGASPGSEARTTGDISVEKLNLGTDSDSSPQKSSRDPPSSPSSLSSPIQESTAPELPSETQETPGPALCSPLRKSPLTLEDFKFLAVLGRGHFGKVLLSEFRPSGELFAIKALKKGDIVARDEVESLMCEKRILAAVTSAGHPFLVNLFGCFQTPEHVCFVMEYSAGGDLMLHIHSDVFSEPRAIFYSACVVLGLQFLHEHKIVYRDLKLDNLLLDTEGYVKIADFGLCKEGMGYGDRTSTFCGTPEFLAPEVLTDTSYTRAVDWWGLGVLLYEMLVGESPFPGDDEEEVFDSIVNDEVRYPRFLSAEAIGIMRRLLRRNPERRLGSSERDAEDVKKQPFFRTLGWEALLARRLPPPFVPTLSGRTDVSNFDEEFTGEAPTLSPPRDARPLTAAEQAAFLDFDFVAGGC
log2 fold change [1]: 0.002
log2 fold change [2]: -0.131
log2 fold change [3]: -0.012
log2 fold change [4]: -0.138
log2 fold change [5]: -0.009

PPOX (UniProt P50336)
Chain of UniProt P50336 (P50336 whole entry, looked up): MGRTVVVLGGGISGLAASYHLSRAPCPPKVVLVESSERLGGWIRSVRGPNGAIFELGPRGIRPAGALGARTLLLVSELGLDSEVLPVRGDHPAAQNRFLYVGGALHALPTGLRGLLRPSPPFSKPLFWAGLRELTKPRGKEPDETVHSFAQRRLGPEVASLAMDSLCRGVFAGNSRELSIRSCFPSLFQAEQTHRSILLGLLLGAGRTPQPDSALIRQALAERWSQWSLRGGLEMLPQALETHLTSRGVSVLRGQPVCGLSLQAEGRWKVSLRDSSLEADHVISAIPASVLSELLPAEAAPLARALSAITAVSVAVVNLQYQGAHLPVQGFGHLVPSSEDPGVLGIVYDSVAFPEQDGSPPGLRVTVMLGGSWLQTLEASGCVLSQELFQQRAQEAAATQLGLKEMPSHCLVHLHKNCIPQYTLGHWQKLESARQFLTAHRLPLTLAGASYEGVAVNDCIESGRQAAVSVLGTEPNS
log2 fold change [1]: 0
log2 fold change [2]: -0.142
log2 fold change [3]: 0.11
log2 fold change [4]: 0.016
log2 fold change [5]: 0

PGPEP1 (UniProt Q9NXJ5)
log2 fold change [1]: 0
log2 fold change [2]: -0.526 (active)
log2 fold change [3]: 0.009
log2 fold change [4]: 0.012
log2 fold change [5]: -0.049

PDAP1 (UniProt Q13442)
log2 fold change [1]: 0.014
log2 fold change [2]: 0.118
log2 fold change [3]: 0.005
log2 fold change [4]: -0.004
log2 fold change [5]: -0.027

PPIL2 (UniProt Q13356)
log2 fold change [1]: 0.015
log2 fold change [2]: -0.32 (active)
log2 fold change [3]: 0.019
log2 fold change [4]: -0.009
log2 fold change [5]: 0.014

PRIMPOL (UniProt Q96LW4)
log2 fold change [1]: -0.03
log2 fold change [2]: -0.337 (active)
log2 fold change [3]: 0.034
log2 fold change [4]: -0.028
log2 fold change [5]: 0.029

PCYT1B (UniProt Q9Y5K3)
log2 fold change [1]: -0.03
log2 fold change [2]: 0.064
log2 fold change [3]: -0.062
log2 fold change [4]: -0.027
log2 fold change [5]: 0.002

PDE4DIP isoform 4 (UniProt Q5VU43)
log2 fold change [1]: 0.077
log2 fold change [2]: 0.029
log2 fold change [3]: -0.029
log2 fold change [4]: 0.057
log2 fold change [5]: -0.025

PRMT5 (UniProt O14744)
log2 fold change [1]: 0.012
log2 fold change [2]: 0.013
log2 fold change [3]: -0.037
log2 fold change [4]: 0.001
log2 fold change [5]: 0.013

POLA1 (UniProt P09884)
log2 fold change [1]: 0.009
log2 fold change [2]: -0.293 (active)
log2 fold change [3]: -0.019
log2 fold change [4]: 0.006
log2 fold change [5]: -0.016

PMPCA (UniProt Q10713)
log2 fold change [1]: 0.031
log2 fold change [2]: 0.033
log2 fold change [3]: -0.044
log2 fold change [4]: 0.003
log2 fold change [5]: -0.019

PPP2R5C isoform 2 (UniProt Q13362)
log2 fold change [1]: -0.004
log2 fold change [2]: -0.12
log2 fold change [3]: 0.015
log2 fold change [4]: 0.086

PFKFB2 (UniProt O60825)
log2 fold change [1]: -0.007
log2 fold change [2]: -0.39 (active)
log2 fold change [3]: 0.033
log2 fold change [4]: 0.026
log2 fold change [5]: 0.018

PSTPIP2 (UniProt Q9H939)
log2 fold change [1]: 0.046
log2 fold change [2]: -0.312 (active)
log2 fold change [3]: 0.04
log2 fold change [4]: 0.017
log2 fold change [5]: -0.005

PIAS2 (UniProt O75928)
Chain of UniProt O75928 (O75928 whole entry, looked up): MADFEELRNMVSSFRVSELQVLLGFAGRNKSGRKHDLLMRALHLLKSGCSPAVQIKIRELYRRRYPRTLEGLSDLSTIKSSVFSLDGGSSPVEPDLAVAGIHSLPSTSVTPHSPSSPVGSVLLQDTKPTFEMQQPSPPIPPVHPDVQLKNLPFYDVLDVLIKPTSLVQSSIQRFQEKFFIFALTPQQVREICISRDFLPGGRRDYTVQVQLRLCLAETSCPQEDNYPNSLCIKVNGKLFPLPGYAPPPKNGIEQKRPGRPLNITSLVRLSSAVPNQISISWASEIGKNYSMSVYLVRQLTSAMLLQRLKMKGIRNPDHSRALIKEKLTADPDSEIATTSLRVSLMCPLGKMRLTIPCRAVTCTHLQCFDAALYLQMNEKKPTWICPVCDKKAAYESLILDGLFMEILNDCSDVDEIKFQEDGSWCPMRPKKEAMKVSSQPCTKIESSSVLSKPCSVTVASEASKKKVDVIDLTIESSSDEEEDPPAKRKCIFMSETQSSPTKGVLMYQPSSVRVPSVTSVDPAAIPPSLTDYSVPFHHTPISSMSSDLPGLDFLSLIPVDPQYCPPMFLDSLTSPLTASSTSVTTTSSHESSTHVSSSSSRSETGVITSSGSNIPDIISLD
log2 fold change [1]: 0.469 (active)
log2 fold change [2]: -0.334 (active)
log2 fold change [3]: -0.091
log2 fold change [4]: -0.054
log2 fold change [5]: 0.01

PFDN2 (UniProt Q9UHV9)
log2 fold change [1]: -0.049
log2 fold change [2]: 0.098
log2 fold change [3]: 0.015
log2 fold change [4]: -0.068
log2 fold change [5]: 0.007

PPIC (UniProt P45877)
log2 fold change [1]: 0.12
log2 fold change [2]: 0.044
log2 fold change [3]: 0.021
log2 fold change [4]: 0.262

PCBP2 isoform 8 (UniProt Q15366)
log2 fold change [1]: -0.06
log2 fold change [2]: -0.489 (active)
log2 fold change [3]: -0.037
log2 fold change [4]: 0.054
log2 fold change [5]: -0.091

PIK3CD (UniProt O00329)
log2 fold change [1]: -0.059
log2 fold change [2]: -0.516 (active)
log2 fold change [3]: 0.223
log2 fold change [4]: -0.004

PDPK1 (UniProt O15530)
log2 fold change [1]: -0.056
log2 fold change [2]: -0.246
log2 fold change [3]: 0.09
log2 fold change [4]: 0.004
log2 fold change [5]: -0.007

PRKCD (UniProt Q05655)
log2 fold change [1]: 0.008
log2 fold change [2]: -0.075
log2 fold change [3]: -0.006
log2 fold change [4]: -0.005
log2 fold change [5]: 0.019

PEX2 (UniProt P28328)
log2 fold change [1]: -0.055
log2 fold change [2]: -0.25
log2 fold change [3]: 0.042
log2 fold change [4]: 0.043

PTPN1 (UniProt P18031)
log2 fold change [1]: -0.005
log2 fold change [2]: -0.29 (active)
log2 fold change [3]: 0.04
log2 fold change [4]: 0.012
log2 fold change [5]: 0.048

PPP2R5B (UniProt Q15173)
log2 fold change [1]: 0.077
log2 fold change [2]: -0.075
log2 fold change [3]: -0.007
log2 fold change [4]: -0.065
log2 fold change [5]: 0.028

PYURF (UniProt Q96I23)
log2 fold change [1]: -0.346 (active)
log2 fold change [2]: -0.007
log2 fold change [3]: -0.001
log2 fold change [4]: -0.055
log2 fold change [5]: -0.048

PRMT8 (UniProt Q9NR22)
log2 fold change [1]: 0.067
log2 fold change [2]: -0.157
log2 fold change [3]: -0.018
log2 fold change [4]: -0.017
log2 fold change [5]: 0.002

PCBP2 (UniProt H3BRU6)
log2 fold change [1]: 0.139
log2 fold change [2]: -0.662 (active)
log2 fold change [3]: -0.102
log2 fold change [4]: -0.053
log2 fold change [5]: 0.061

PI4KA (UniProt P42356)
log2 fold change [1]: -0.011
log2 fold change [2]: -0.426 (active)
log2 fold change [3]: 0.077
log2 fold change [4]: 0.004
log2 fold change [5]: 0.031

PRKCSH (UniProt P14314)
log2 fold change [1]: 0.002
log2 fold change [2]: 0.141
log2 fold change [3]: -0.015
log2 fold change [4]: -0.001
log2 fold change [5]: 0.001

PRKACA (UniProt P17612)
log2 fold change [1]: -0.114
log2 fold change [2]: 0.007
log2 fold change [3]: -0.02
log2 fold change [4]: 0.033
log2 fold change [5]: 0.03

PDCD6IP (UniProt Q8WUM4)
Chain of UniProt Q8WUM4 (Q8WUM4 whole entry, looked up): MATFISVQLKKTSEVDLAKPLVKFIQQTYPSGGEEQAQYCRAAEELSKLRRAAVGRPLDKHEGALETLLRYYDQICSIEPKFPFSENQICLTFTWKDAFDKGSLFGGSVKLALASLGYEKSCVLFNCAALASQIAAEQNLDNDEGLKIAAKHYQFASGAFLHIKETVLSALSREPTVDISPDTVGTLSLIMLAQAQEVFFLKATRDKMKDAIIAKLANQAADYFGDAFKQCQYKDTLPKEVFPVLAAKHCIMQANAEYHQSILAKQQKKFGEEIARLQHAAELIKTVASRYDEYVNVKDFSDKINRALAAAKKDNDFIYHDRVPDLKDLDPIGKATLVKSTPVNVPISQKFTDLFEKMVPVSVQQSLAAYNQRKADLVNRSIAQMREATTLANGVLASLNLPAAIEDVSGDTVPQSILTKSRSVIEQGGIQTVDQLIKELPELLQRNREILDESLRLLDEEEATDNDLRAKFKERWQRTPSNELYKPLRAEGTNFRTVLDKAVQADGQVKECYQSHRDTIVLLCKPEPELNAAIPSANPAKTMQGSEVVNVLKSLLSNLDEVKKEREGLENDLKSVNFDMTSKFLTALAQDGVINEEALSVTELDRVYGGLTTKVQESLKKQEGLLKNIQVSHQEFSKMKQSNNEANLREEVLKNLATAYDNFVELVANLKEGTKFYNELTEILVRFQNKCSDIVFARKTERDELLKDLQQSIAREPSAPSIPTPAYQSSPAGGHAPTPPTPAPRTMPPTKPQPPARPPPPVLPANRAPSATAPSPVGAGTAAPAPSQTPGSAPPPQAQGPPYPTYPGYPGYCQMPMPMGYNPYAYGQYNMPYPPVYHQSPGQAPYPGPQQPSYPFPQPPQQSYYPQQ
log2 fold change [1]: 0.065
log2 fold change [2]: -0.332 (active)
log2 fold change [3]: -0.005
log2 fold change [4]: 0.009
log2 fold change [5]: -0.009

PIK3R2 (UniProt O00459)
log2 fold change [1]: -0.007
log2 fold change [2]: -0.245
log2 fold change [3]: 0.201
log2 fold change [4]: -0.029
log2 fold change [5]: -0.092

PTPN2 (UniProt P17706)
log2 fold change [1]: -0.005
log2 fold change [2]: -0.298 (active)
log2 fold change [3]: 0.024
log2 fold change [4]: -0.002
log2 fold change [5]: 0.07

PI4K2B (UniProt Q8TCG2)
Chain of UniProt Q8TCG2 (Q8TCG2 whole entry, looked up): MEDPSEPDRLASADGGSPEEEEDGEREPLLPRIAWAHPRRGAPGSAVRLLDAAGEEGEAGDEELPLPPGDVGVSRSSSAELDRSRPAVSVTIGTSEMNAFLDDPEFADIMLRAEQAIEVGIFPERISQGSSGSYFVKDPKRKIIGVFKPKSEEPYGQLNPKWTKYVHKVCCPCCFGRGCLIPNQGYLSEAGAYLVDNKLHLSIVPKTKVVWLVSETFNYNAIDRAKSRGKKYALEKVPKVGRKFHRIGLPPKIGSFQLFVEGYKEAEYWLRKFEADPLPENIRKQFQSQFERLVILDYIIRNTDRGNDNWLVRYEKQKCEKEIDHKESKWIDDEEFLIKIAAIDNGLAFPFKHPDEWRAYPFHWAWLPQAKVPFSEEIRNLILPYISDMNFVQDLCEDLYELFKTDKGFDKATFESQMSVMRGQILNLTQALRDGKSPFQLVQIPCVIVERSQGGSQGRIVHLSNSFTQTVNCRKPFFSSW
log2 fold change [1]: -0.038
log2 fold change [2]: -0.054
log2 fold change [3]: 0.041
log2 fold change [4]: 0.011
log2 fold change [5]: 0.014

PPCDC (UniProt Q96CD2)
log2 fold change [1]: 0.001
log2 fold change [2]: -0.002
log2 fold change [3]: 0.071
log2 fold change [4]: -0.015
log2 fold change [5]: 0.002

PICALM (UniProt Q13492)
log2 fold change [1]: 0.02
log2 fold change [2]: 0.048
log2 fold change [3]: 0.003
log2 fold change [4]: -0.019
log2 fold change [5]: -0.005

PEF1 (UniProt Q9UBV8)
log2 fold change [1]: -0.186
log2 fold change [2]: 0.467 (active)
log2 fold change [3]: -0.005
log2 fold change [4]: -0.008
log2 fold change [5]: -0.009

POLD3 (UniProt Q15054)
Chain of UniProt Q15054 (Q15054 whole entry, looked up): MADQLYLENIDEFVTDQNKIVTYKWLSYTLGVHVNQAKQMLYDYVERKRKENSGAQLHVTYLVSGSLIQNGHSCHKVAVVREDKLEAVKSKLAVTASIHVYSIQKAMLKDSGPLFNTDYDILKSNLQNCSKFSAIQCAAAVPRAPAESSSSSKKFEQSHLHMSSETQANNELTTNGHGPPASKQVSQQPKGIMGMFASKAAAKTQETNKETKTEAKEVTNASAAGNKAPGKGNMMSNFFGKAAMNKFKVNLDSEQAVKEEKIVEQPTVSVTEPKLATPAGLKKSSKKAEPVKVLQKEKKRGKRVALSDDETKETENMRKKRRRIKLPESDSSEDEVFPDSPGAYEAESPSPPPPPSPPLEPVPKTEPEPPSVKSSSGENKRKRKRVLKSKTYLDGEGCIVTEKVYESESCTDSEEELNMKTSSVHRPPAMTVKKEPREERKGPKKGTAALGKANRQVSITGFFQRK
log2 fold change [1]: 0.045
log2 fold change [2]: -0.335 (active)
log2 fold change [3]: -0.02
log2 fold change [4]: -0.03
log2 fold change [5]: 0.011

PPM1H (UniProt Q9ULR3)
Chain of UniProt Q9ULR3 (Q9ULR3 whole entry, looked up): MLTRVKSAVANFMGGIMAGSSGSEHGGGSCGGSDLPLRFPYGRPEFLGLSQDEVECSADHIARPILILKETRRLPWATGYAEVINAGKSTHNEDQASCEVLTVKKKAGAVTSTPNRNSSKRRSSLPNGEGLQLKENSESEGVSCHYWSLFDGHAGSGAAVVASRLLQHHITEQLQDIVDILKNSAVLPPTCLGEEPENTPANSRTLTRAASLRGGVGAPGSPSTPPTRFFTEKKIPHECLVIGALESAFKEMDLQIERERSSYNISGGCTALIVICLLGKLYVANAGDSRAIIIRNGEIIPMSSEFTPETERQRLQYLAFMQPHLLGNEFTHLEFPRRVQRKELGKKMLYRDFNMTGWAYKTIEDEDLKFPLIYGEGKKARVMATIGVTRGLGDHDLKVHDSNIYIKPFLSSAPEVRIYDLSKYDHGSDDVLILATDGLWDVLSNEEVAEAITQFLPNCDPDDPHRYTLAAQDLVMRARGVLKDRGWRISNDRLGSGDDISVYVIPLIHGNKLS
log2 fold change [1]: -0.004
log2 fold change [2]: 0.206
log2 fold change [3]: -0.05
log2 fold change [4]: -0.045
log2 fold change [5]: -0.002

PDF (UniProt Q9HBH1)
Chain of UniProt Q9HBH1 (Q9HBH1 whole entry, looked up): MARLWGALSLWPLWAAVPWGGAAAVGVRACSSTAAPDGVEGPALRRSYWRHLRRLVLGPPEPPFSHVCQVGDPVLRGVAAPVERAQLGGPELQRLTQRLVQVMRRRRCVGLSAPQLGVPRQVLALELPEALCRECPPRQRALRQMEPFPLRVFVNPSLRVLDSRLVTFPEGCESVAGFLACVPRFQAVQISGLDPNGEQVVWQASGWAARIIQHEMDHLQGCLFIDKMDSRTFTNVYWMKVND
log2 fold change [1]: -0.095
log2 fold change [2]: -0.232
log2 fold change [3]: 0.044
log2 fold change [4]: 0
log2 fold change [5]: -0.004

PTMA (UniProt P06454)
log2 fold change [1]: -0.002
log2 fold change [2]: 0.093
log2 fold change [3]: -0.036
log2 fold change [4]: 0.023
log2 fold change [5]: -0.025

PCBD2 (UniProt Q9H0N5)
log2 fold change [1]: 0.008
log2 fold change [2]: 0.034
log2 fold change [3]: 0.01
log2 fold change [4]: -0.006
log2 fold change [5]: 0.003

PRKDC (UniProt P78527)
log2 fold change [1]: -0.089
log2 fold change [2]: -0.426 (active)
log2 fold change [3]: 0.762 (active)
log2 fold change [4]: 0.207
log2 fold change [5]: 0.013

PCBP3 (UniProt P57721)
log2 fold change [1]: 0.016
log2 fold change [2]: -0.371 (active)
log2 fold change [3]: 0.001
log2 fold change [4]: -0.001
log2 fold change [5]: 0.016

PIK3CB (UniProt P42338)
log2 fold change [1]: -0.041
log2 fold change [2]: -0.395
log2 fold change [3]: 0.321
log2 fold change [4]: -0.046
log2 fold change [5]: 0.038

PYCR2 (UniProt Q96C36)
log2 fold change [1]: 0.002
log2 fold change [2]: 0.1
log2 fold change [3]: -0.008
log2 fold change [4]: 0.015
log2 fold change [5]: 0

PIM1 isoform 2 (UniProt P11309)
log2 fold change [1]: 0.098
log2 fold change [2]: -0.188
log2 fold change [3]: 0.212
log2 fold change [4]: 0.019
log2 fold change [5]: 0.008

PMS2 (UniProt P54278)
log2 fold change [1]: 0.064
log2 fold change [2]: -0.384 (active)
log2 fold change [3]: 0.026
log2 fold change [4]: 0.027
log2 fold change [5]: 0.001

PDCD10 (UniProt Q9BUL8)
log2 fold change [1]: -0.009
log2 fold change [2]: 0.158
log2 fold change [3]: -0.001
log2 fold change [4]: -0.037
log2 fold change [5]: 0.011
